# Assay outcomes as filed in PubChem BioAssay.
# CYP2C9 inh: blockers of cytochrome P450 2C9 activity – biochemical, luminescence, ADME assay, primary screen; P11712; CYP2C9 Supersomes, luciferin-H conversion; inhibition, % at 5 µM; hit rate 20% among 96,000; AID 777, 2007;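 active = blocking of liver enzyme CYP2C9 beyond about 50% at 5 µM, limit read from the data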
# Target sequence (P11712 whole entry, looked up): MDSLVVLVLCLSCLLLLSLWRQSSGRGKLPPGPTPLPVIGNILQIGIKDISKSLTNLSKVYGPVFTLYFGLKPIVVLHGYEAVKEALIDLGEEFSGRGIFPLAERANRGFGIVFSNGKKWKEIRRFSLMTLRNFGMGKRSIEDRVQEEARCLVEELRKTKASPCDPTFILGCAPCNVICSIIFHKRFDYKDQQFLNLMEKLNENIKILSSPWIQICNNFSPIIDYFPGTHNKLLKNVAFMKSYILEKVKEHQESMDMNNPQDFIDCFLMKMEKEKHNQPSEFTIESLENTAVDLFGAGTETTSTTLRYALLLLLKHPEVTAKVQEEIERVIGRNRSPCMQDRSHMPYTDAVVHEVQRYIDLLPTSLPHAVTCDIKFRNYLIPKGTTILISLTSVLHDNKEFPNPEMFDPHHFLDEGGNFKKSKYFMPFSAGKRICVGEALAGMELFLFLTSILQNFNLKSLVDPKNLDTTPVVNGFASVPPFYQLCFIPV
# CYP2C19 inh: blockers of cytochrome P450 2C19 activity – biochemical, luminescence, ADME assay, primary screen; P33261; CYP2C19 Supersomes, luciferin-H EGE luminescence, 30 min; inhibition, % at 5 µM; hit rate 21% among 96,000;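 active = CYP2C19 inhibition above a set limit at 5 µM in the primary screen, cut at about 50% in these data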;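 also: plate controls were negative control wells for no effect and 2.5 mM tranylcypromine positive control for full effect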
# EphB4 antag: EphB4-ephrin-B2 interaction antagonists, primary screen, biochemical, TNYL-RAW peptide probe, fluorescence polarization. Ephrin type-B receptor 4 (Homo sapiens), P54760. EphB4 LBD / TNYL-RAW-Alexa532 peptide. inhibition, % at 7 µM. hit rate 0.15% among 97,000. AID 720, 2007;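 active = inhibition above the screen-wide mean inhibition plus 3 SD, cut at about 15% in these data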;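 also: 0% = DMSO wells and 100% = excess unlabeled TNYL-RAW peptide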
# CYP2C19 act: human CYP2C19 activators, primary screen, biochemical, luminescence; recombinant CYP2C19, luciferin-H EGE luminescence; stronger effect = higher value; 0 = fully inhibited enzyme, 1 = untreated enzyme; activation factor at 5 µM; 96,000 tested, under 10 active;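 active = activation factor of at least 2 at 5 µM in the primary screen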;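 also: 0 = wells with 2.5 mM tranylcypromine and 1 = vehicle-only wells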
# CYP2C9 act: human CYP2C9 activators, primary screen, biochemical, luminescence. recombinant CYP2C9, luciferin-H conversion; stronger effect = higher value; factor 1 = untreated enzyme, 0 = blocked. activation factor at 5 µM. hit rate 1.4% among 96,000;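 active = activation factor of 2 or more for CYP2C9 at a 5 µM dose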;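 also: 0 = sulfaphenazole-blocked wells and 1 = vehicle-only wells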
# Starred values were filed as active, the others as inactive; x = not tested or not shown. An excerpt weighted towards active compounds, which were near 27% of everything screened.
SMILES,CYP2C9 inh,CYP2C19 inh,EphB4 antag,CYP2C19 act,CYP2C9 act
CCn1c(SCC(=O)NCCc2ccccc2)nc2c(c1=O)SC(C)C2 (stereo not given),91.8*,76.0*,-1.2,0.2,0.1
COC(=O)c1c(N)n(-c2ccc(N3CCOCC3)cc2)c2nc3ccccc3nc12,27.6,27.5,x,0.7,0.7
COc1ccc(CNC(=O)c2ccccc2[N+](=O)[O-])cc1,11.2,39.7,1.3,0.6,0.9
CC(O)CNc1nc2c(c(=O)n(C)c(=O)n2C)n1CCc1ccccc1 (stereo not given),7.5,14.2,-1.0,0.9,0.9
Cc1cccc(OCCCCCn2ccnc2)c1C,99.8*,100.2*,-5.9,0,0
Cc1cccc(N=c2oc3cc(O)ccc3cc2C(N)=O)c1,69.2*,17.6,-1.6,0.8,0.3
O=C(C1c2ccccc2Oc2ccccc21)N1CCN(c2ccc(Cl)cc2)CC1,84.7*,94.0*,5.0,0.1,0.2
Cc1ccccc1NC1=C(C(=O)c2ccccc2)N(C)S(=O)(=O)c2ccccc21,63.0*,56.2*,-6.3,0.4,0.4
COc1ccccc1N(O)C1CC(=O)N(c2ccc(F)cc2)C1=O (stereo not given),-0.8,15.7,x,0.8,1
Cc1ccc(S(=O)(=O)c2c(N)n(Cc3ccco3)c3nc4ccccc4nc23)cc1,68.6*,36.4,0.8,0.6,0.3
O=C(c1ccc(Cl)cc1)c1ccc(OCC(O)CN2CCOCC2)cc1 (stereo not given),11.9,7.0,-2.4,0.9,0.9
O=C(Oc1ccc(Cl)c2cccnc12)N1CCOCC1,16.0,12.4,-6.8,0.9,0.8
O=C(/C=C/N1CCOCC1)c1ccc(-c2ccccc2)cc1,89.0*,20.6,-0.8,0.8,0.1
O=C(NC1CCCCC1)N(Cc1nc2ccccc2c(=O)[nH]1)C1CCCC1,28.7,34.5,6.1,0.7,0.7
O=C(c1cn(-c2ccccc2)nc1-c1cccs1)N1CCN(c2ccccc2)CC1,97.7*,96.3*,-3.5,0,0
O=C1NCCN/C1=C\C(=O)c1ccccc1,7.7,2.4,5.5,1,0.9
C/C(N)=C(/C#N)C(=O)COC(=O)CCSc1ccccc1,36.4,68.2*,-10.0,0.3,0.6
COc1ccc(NC(=O)NCc2ccncc2)cc1,60.2*,31.1,-1.1,0.7,0.4
COCCNC(=O)COc1ccccc1Cl,-4.6,26.6,4.1,0.7,1
COc1ccc(-c2c(NC(=O)C(C)C)n(C)c3ccccc3c2=O)cc1,35.4,46.7,-7.0,0.5,0.6
COc1cc(NC(=O)CS(=O)(=O)c2ccc(C)cc2)cc(OC)c1OC,19.6,73.4*,-5.8,0.3,0.8
O=C(c1cc(-c2ccc(Cl)cc2)n(-c2ccc(Cl)cc2)n1)N1CCOCC1,24.3,15.4,2.5,0.8,0.8
COc1ccc(CCNC(=O)CN2CCN(c3cccc(C(F)(F)F)c3)CC2)cc1,75.5*,76.4*,2.9,0.2,0.2
CCC(=O)c1ccc(OCCn2cncn2)cc1,66.8*,51.9*,-2.6,0.5,0.3
O=C(Oc1ccc(Cl)c2cccnc12)N1CCCCC1,27.9,54.7*,x,0.5,0.7
SMILES,CYP2C9 inh,CYP2C19 inh,EphB4 antag,CYP2C19 act,CYP2C9 act
CCc1[nH]c(C)c(C(C)=O)c1C,-7.1,20.0,-6.5,0.8,1.1
CCOC(=O)CN(Cc1ccccc1)S(=O)(=O)c1ccc(NC(C)=O)cc1,-4.8,48.1,-0.6,0.5,1
CCN(CC)C(=O)c1ccc(C)c(Br)c1,-21.5,9.6,-0.7,0.9,1.2
O=C(Nc1cccnc1)c1cc(-c2cccs2)on1,-2.4,-8.1,-1.2,1.1,1
CCOC(=O)NC(O)C(=O)c1cccs1 (stereo not given),-9.3,-8.9,4.5,1.1,1.1
Cc1ccc(/C=N/n2cnnc2)s1,14.3,16.0,2.0,0.8,0.9
CC(C)(C)c1ccc(-c2nc(C#N)c(NCc3ccncc3)o2)cc1,67.2*,24.8,1.4,0.8,0.3
